# Compound activity as filed in PubChem BioAssay.
# SARS 3CLpro inh – SARS-CoV 3CLpro protease inhibition. AID 1706. inhibition, % at 6 µM. recombinant SARS-CoV 3CLpro, quenched FRET peptide cleavage. P0C6X7. 290,000 compounds, 0.14% hits; in the data active means inhibition above about 12%
# BioA inh – inhibitors of Mycobacterium tuberculosis BioA enzyme; AID 602481; 360,000 compounds, 0.096% hits; inhibition, % at 9.99 µM; purified M. tuberculosis BioA enzyme, plate reader; in the data active means inhibition above about 40%
# MazEF act – increases E. coli MazEF RNase cleavage of RNA. AID 504720. activation, % at 20 µM. FAM/BHQ RNA-DNA oligo cleavage fluorescence, 5 h. 350,000 compounds, 0.32% hits. P0AE70; in the data active means activation above about 50%
# Target sequence (P0AE70 whole entry, looked up): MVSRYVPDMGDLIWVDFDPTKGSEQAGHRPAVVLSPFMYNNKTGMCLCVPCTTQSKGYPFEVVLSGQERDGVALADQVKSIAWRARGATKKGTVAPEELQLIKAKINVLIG
# PfHsp40 yeast – rescue of PfHsp40-mediated yeast toxicity. S. cerevisiae expressing PfHsp40, growth rescue, ATP luminescence. growth rescue, % at 12.5 µM. 340,000 compounds, 0.68% hits. AID 504582; in the data active means growth rescue above about 28%, passing the limit was not always enough;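 further: yeast W303a lacking pdr1 and pdr3 grown in galactose medium; growth measured after three days at 30 °C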
# Yp Topo-I inh – inhibitors of Yersinia pestis topoisomerase I; Y. pestis Topo-I cleavage product accumulation, plate reader; activity, % at 10 µM; 360,000 compounds, 0.064% hits; in the data active means activity above about 50%, passing the limit was not always enough
# BJeLR lethal – BJeLR cell viability loss. BJeLR (HRASV12) viability, CellTiter-Glo ATP luminescence, 48 h. inhibition, % (no concentration beside the values). 300,000 compounds, 0.17% hits. AID 1554; in the data active means inhibition above about 50%
# A number is an active result; i = inactive; nt = no result shown. This is a sample that favours compounds with a hit; in the whole collection about 1.1% have one here.
SMILES,SARS 3CLpro inh,BioA inh,MazEF act,PfHsp40 yeast,Yp Topo-I inh,BJeLR lethal
Cc1cc(C(=O)Nc2cccc3c2O[C@@H](CN(C)C(=O)Nc2c(C)noc2C)[C@H](C)CN([C@H](C)CO)C3=O)n(C)n1,nt,i,nt,nt,nt,nt
O=C(c1cc(-c2ccc(Br)cc2)nc2ccccc12)N1CCN(c2ccccc2O)CC1,nt,i,i,i,i,i
C[C@@H]1CN([C@@H](C)CO)C(=O)c2cc(C#CC3(O)CCCC3)cnc2O[C@@H]1CN(C)C(=O)C1CCC1,nt,i,nt,nt,nt,nt
CC(C)/C=C(/C(=O)c1ccc(Cl)cc1Cl)n1cncn1,i,nt,i,399,i,i
COc1c(OC)c(O)c2c(=O)c(O)c(-c3ccccc3)oc2c1OC,i,i,i,i,i,i
CCCC(=O)Nc1ccc2c(c1)C(=O)N(C)C[C@@H](OC)[C@H](C)CN(C(=O)c1cnccn1)[C@@H](C)CO2,nt,i,nt,nt,nt,nt
CCCCC#Cc1ccc2c(c1)COc1c3ccccc3nn1-2,nt,i,i,i,i,i
CC(=NNc1nc2ccccc2s1)c1ccncn1,nt,nt,i,150,i,nt
Cc1cccn2c(=O)c3cc(S(=O)(=O)c4ccc(Br)cc4)c(=N)n(C4CCCCC4)c3nc12,i,i,i,i,i,i
O=S(=O)(NC1CCCCCC1)c1ccc(Br)s1,i,i,i,59,i,i
O=C(/C=C/c1ccccc1)NC(=O)c1ccccc1O,i,i,i,i,i,i
Cc1ccc(NC(=O)NNC(=O)c2cc3ccccc3cc2O)cc1,i,i,i,70,i,i
CC(O)c1nc2ccccc2n1C1CCCCC1 (stereo not drawn),i,i,i,74,i,i
C(=N\NC1=Nc2cccc3cccc1c23)/c1ccccc1,i,nt,509,i,i,i
COC(=O)c1cc2c(=O)c3ccccc3oc2nc1/C=C/N(C)C,i,i,85,i,i,i
COc1ccccc1NC(=O)/C(=N/OCc1ccc(F)cc1)C(C)=O,i,i,75,i,i,i
COc1ccc(N2CCCC2)c(NC(=O)c2ccc(Br)o2)c1,i,i,63,i,i,i
COc1ccc(OC(=O)N(C)C[C@@H]2OCc3ccccc3-c3ccccc3C(=O)N([C@H](C)CO)C[C@@H]2C)cc1,nt,i,nt,nt,nt,nt
CCOCCCNC(=O)C1(O)c2cc(Br)ccc2NC(=O)N1c1ccc(CC)cc1 (stereo not drawn),i,i,i,i,i,i
CN(CC(=O)O/N=C(\N)c1ccccn1)S(=O)(=O)c1ccc(Br)cc1,i,i,i,i,i,i
CC(NC(=O)CN1C(=O)NC2(CCCC2)C1=O)c1ccc(Cl)cc1Cl (stereo not drawn),nt,nt,i,61,i,nt
Cc1ccc(-c2ccc3c(c2)O[C@@H](CN(C)C(=O)C2CCC2)[C@@H](C)CN([C@@H](C)CO)S3(=O)=O)cc1,nt,i,nt,nt,nt,nt
O=C(NCCC1=CCCCC1)c1c(O)nc2sccn2c1=O,nt,i,i,372,i,i
CC1=C(C)/C(=N\OS(=O)(=O)c2ccc(C)cc2)C=CC1=O,i,nt,i,424,i,nt
O=C(NN=Cc1ccc(O)cc1)c1ccccc1NS(=O)(=O)c1cccs1,nt,i,i,i,i,nt
SMILES,SARS 3CLpro inh,BioA inh,MazEF act,PfHsp40 yeast,Yp Topo-I inh,BJeLR lethal
C#CCN1c2ccccc2Sc2cccnc21,i,nt,71,i,i,i
COc1ccc(CN(C)C[C@@H]2OCCCC[C@H](C)Oc3ccc(NC(=O)Nc4ccccc4)cc3C(=O)N([C@H](C)CO)C[C@@H]2C)cc1,nt,i,nt,nt,nt,nt
C[C@@H]1O[C@@H](O[C@H]2C[C@@H](O)[C@]3(CO)[C@H]4[C@H](O)C[C@]5(C)[C@@H](C6=CC(=O)OC6)CC[C@]5(O)[C@@H]4CC[C@]3(O)C2)[C@H](O)[C@H](O)[C@H]1O,i,i,i,i,i,80
CCc1c(C)c(C#N)c2nc3ccccc3n2c1N(C)C,i,i,i,i,i,nt
O=C(C[C@@H]1CC[C@@H](NC(=O)Nc2ccccc2F)[C@@H](CO)O1)NCc1ccc(Cl)cc1,nt,i,nt,nt,nt,nt
CN(Cc1c(C(=O)N/N=C/c2cccc(F)c2)nnn1-c1nonc1N)c1ccccc1,i,i,i,i,i,i
O=C(O)CCCC(=O)N1CCN(c2nc(-c3ccccc3Cl)c3cc(Br)ccc3n2)CC1,i,i,i,47.3,i,i
N#C/C(=C/c1ccco1)c1nc2ccccc2s1,i,i,65,i,i,i
O=C(Nc1ccc(Nc2ccccc2)cc1)C(Cl)(Cl)Cl,i,nt,i,33,i,i
CC(=O)c1c(OC(=O)c2ccc(C)cc2)c2ccccc2n1C,i,nt,i,i,i,i
CC1=CC2=C(C=O)C(=O)C(C)(O)C(O)C2=CO1 (stereo not drawn),nt,i,242,nt,i,nt
COc1cc(C(=O)O)c2c(c1C)OC(=O)c1c(C)cc(O)c(C=O)c1O2,nt,i,i,86,i,i
